The record followed here is PubChem BioAssay (Tox21).

The assay deals with Beta-2 adrenergic receptor (Homo sapiens) (UniProt P07550). In words: Adrenergic beta2 receptor (ADRB2) small molecule agonists, cell-based qHTS assay (AID 1963593).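 Also: CHO cells stably overexpressing human ADRB2.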 The following applies: CHO-ADRB2 cells, cAMP HTRF, 30 min; series mostly up to 92.4 µM. Summed up:
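CHO cells stably over-expressing ADRB2 were plated overnight at 37C, then dosed with compounds plus a stimulation mix containing 100uM IBMX and 25uM Ro-20-1724 for 0.5hr at room temperature. cAMP was measured by HTRF competition, 1hr.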

Molecules are shown by their SMILES. Results filed as inconclusive are left out. A call without a number means that no potency is given here. Activity calls are given as the source filed them. Calls follow the shape of the full dose curve.

Sequence of Beta-2 adrenergic receptor (Homo sapiens) (P07550 whole entry, looked up): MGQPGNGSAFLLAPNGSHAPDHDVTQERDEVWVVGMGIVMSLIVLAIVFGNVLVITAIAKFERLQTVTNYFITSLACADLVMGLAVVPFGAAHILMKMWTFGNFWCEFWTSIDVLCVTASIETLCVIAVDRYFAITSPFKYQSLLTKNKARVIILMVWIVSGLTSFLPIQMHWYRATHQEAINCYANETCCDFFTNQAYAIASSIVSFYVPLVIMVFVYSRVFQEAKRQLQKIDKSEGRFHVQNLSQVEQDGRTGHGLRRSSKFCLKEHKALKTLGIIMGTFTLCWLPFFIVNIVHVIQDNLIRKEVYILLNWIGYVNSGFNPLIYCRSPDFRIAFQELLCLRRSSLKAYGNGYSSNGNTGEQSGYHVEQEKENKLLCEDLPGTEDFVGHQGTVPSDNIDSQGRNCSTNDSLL

Regarding `CC(C)CCCCCCOC(=O)c1ccccc1C(=O)OCCCCCCC(C)C`, the Potency result is “inactive”. As for `Nc1ccccc1C(=O)O`, the Potency entry is “inactive”. The same measure for `C(=NC1CCCCC1)=NC1CCCCC1`: “inactive”. The same measure for `COc1ccc(O)c(C(C)(C)C)c1`: “inactive”; for `Cc1cc(O)ccc1Cl`: “inactive”; for `Cc1cccc(N)c1C`: “inactive”. The same measure for `O=[N+]([O-])CCO`: “inactive”. Regarding `CCCCCBr`, the Potency result was “inactive”.

As to `N#CCc1ccccc1`, the Potency result is “inactive”. With `C=CC1(C)OC(=O)N(c2cc(Cl)cc(Cl)c2)C1=O` (stereo unspecified), the Potency entry was “inactive”. For `c1ccc(-c2cccc(-c3ccccc3)c2)cc1`, the Potency entry was “inactive”. The same measure for `CCCCC(C#N)(Cn1cncn1)c1ccc(Cl)cc1` (stereo unspecified): “inactive”. The same measure for `c1ccc2c(c1)Oc1ccccc1O2`: “inactive”. The same measure for `N#CCCC#N`: “inactive”; for `O=C(O)C1C(C(=O)O)C2(Cl)C(Cl)=C(Cl)C1(Cl)C2(Cl)Cl` (stereo unspecified): “inactive”; for `NC(=O)c1cc([N+](=O)[O-])cc([N+](=O)[O-])c1`: “inactive”.

Consider `c1ccc(NNc2ccccc2)cc1`, for which the Potency result was “inactive”.

Consider `CCC(=O)c1ccccc1`, for which the Potency entry was “inactive”. `Cc1ccc2cc(C)ccc2c1`: the Potency entry was “inactive”. The same measure for `C[C@]12CCC(=O)C=C1CC[C@@H]1[C@@H]2CC[C@]2(C)C(=O)CC[C@@H]12`: “inactive”; for `CN(C)C(=O)Nc1ccc(Cl)cc1`: “inactive”. The same measure for `CC(O)CN1CCN(CC(=O)[O-])CCN(CC(=O)[O-])CCN(CC(=O)[O-])CC1.[Gd+3]` (stereo unspecified): “inactive”; for `COCCC#N`: “inactive”. The same measure for `CCCCCCCCCCCCCl`: “inactive”; for `CCCC[n+]1cccc(C)c1`: “inactive”. For `ClCc1ccccn1`, the Potency result is “inactive”. The same measure for `O=C(O)C(F)(F)C(F)(F)C(F)(F)C(F)(F)C(F)(F)C(F)(F)C(F)(F)F`: “inactive”. The same measure for `C=CC(=O)OC(C)(C)C`: “inactive”. In the case of `C=CCN1CC[C@]23CCCC[C@H]2[C@H]1Cc1ccc(O)cc13`, the Potency entry was “inactive”.

Turning to `CN(C)N=O`, the Potency result is “inactive”. Consider `CC1(C)C(C=C(Cl)Cl)C1C(=O)OC(C#N)c1cccc(Oc2ccccc2)c1` (stereo unspecified), for which the Potency entry is “inactive”. The same measure for `CCOP(=O)(OCC)OCC`: “inactive”; for `CN(C)CCO`: “inactive”; for `Oc1ccc(Cl)cc1Cl`: “inactive”. The same measure for `Brc1ccc(Oc2cc(Br)c(Br)cc2Br)c(Br)c1`: “inactive”; for `[N-]=[N+]=[N-]`: “inactive”; for `COP(=O)(O)OC`: “inactive”.

Regarding `Nc1ccncc1`, the Potency result is “inactive”. With `N#CCNCC#N`, the Potency entry was “inactive”. The same measure for `Clc1ccc(C(Cl)(Cl)Cl)cc1`: “inactive”; for `O=C(O)c1nc(Cl)ccc1Cl`: “inactive”. With `CC1=C(C(=O)Nc2ccccc2)SCCO1`, the Potency entry is “inactive”.

Regarding `Cc1ccc(N=C=O)cc1N=C=O`, the Potency entry is “inactive”. The same measure for `ClCCOCCCl`: “inactive”. With `Cl[C@H]1OCCO[C@@H]1Cl`, the Potency entry is “inactive”. The same measure for `CC(C)=CC1C(C(=O)OCN2C(=O)C3=C(CCCC3)C2=O)C1(C)C` (stereo unspecified): “inactive”; for `O=C(O)c1ccc(=O)[nH]c1`: “inactive”. The same measure for `N#Cc1ccc(Cl)cc1`: “inactive”. The same measure for `BrCCc1ccccc1`: “inactive”; for `Cc1ccc2ccccc2c1`: “inactive”; for `O=C(O)CCCc1ccc(N(CCCl)CCCl)cc1`: “inactive”. With `O=C(Cc1ccccc1)c1ccccc1`, the Potency result was “inactive”. The same measure for `Nc1ccc(-c2ccc(N)c(Cl)c2)cc1Cl`: “inactive”; for `O=[N+]([O-])c1ccc(Oc2ccc(Cl)cc2Cl)cc1`: “inactive”. The same measure for `Nc1ccc(Cc2ccc(N)cc2)cc1`: “inactive”; for `NC(=O)CCl`: “inactive”.

Consider `CC(C)(C)OOC(=O)c1ccccc1`, for which the Potency result was “inactive”. The same measure for `CC(C)[N+](C)(CCC(C(N)=O)(c1ccccc1)c1ccccc1)C(C)C`: “inactive”; for `CCC(=O)O[C@H]1CC[C@H]2[C@@H]3CCC4=CC(=O)CC[C@]4(C)[C@H]3CC[C@]12C`: “inactive”.

Regarding `CCOC(=O)C1(c2ccccc2)CCN(CCC(C#N)(c2ccccc2)c2ccccc2)CC1`, the Potency entry is “inactive”. `CCCCCCCCCCCCCCCC[n+]1ccccc1`: the Potency result is “inactive”. The same measure for `Cc1cccc(N=Nc2ccc(N(C)C)cc2)c1`: “inactive”; for `Nc1ccccc1C(=O)OCCc1ccccc1`: “inactive”; for `O=C(O)C(Cl)(Cl)Cl`: “inactive”. The same measure for `C=CCc1ccc2c(c1)OCO2`: “inactive”. The same measure for `CC1(C)C(=O)NC(=O)NC1=O`: “inactive”; for `CC(Oc1ccc(Cl)cc1Cl)C(=O)O` (stereo unspecified): “inactive”. For `Cc1cccc(C)c1NC(=O)CN1CCCC1=O`, the Potency result was “inactive”. With `NC(=O)CN1CCCC1=O`, the Potency entry was “inactive”. The same measure for `C=CC(N)=O`: “inactive”; for `CCCCC(CC)CO[N+](=O)[O-]` (stereo unspecified): “inactive”.

On to `COc1ccc(C(CN(C)C)C2(O)CCCCC2)cc1` (stereo unspecified), for which the Potency result is “inactive”. The same measure for `C#CCO`: “inactive”. The same measure for `CCCCNC(=O)n1c(NC(=O)OC)nc2ccccc21`: “inactive”. The same measure for `c1nc[nH]n1`: “inactive”. On to `N#Cc1nn(-c2c(Cl)cc(C(F)(F)F)cc2Cl)c(N)c1S(=O)C(F)(F)F` (stereo unspecified), for which the Potency result is “inactive”.
